High-throughput results from PubChem BioAssay.
Shiga inhibitor – A qHTS for Small Molecule Inhibitors of Shiga Toxin. Vero cells, Shiga toxin protein synthesis inhibition reporter. inhibition, % at 38.7 µM. 290,000 tested, 9.2% active. AID 2315, 2010; in the data active = inhibition mostly above about 28%, no sharp cut-off; inactive = mostly below about 43%; also: 0% is about no effect
Pf growth 48h – Primary qHTS for delayed death inhibitors of the malarial parasite plastid, 48 hour incubation. P. falciparum luciferase growth in erythrocytes, 48 h. Potency, µM (titrated, usually from 28.7 µM), inactives show at the highest dose activity change, negative = inhibition, most hits filed as inhibitors. 310,000 tested, 5.9% active; also: potency is read from the fitted curve at half-maximal effect; % is scaled to controls: 0 for no effect and ±100 for the full control effect
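Compounds are pin-transferred into medium, infected erythrocytes (2% hematocrit, 0.1% parasitemia final) are added, and plates sit one parasite generation at 37 C in 5% CO2. Detection reagent is then added and luminescence measured.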
Cycloheximide cs – Cycloheximide Counterscreen for Small Molecule Inhibitors of Shiga Toxin; 300,000 tested, 12% active; max response, %; cell reporter, cycloheximide protein synthesis inhibition counterscreen; AID 2314, 2010; in the data active = max response mostly above about 13%, no sharp cut-off; inactive = mostly below about 14%; also: read at 38.3 µM for the half of the compounds with a filed dose; 0% is about no effect
NS1 function inh – qHTS Assay for Inhibitors of Influenza NS1 Protein Function. Potency, µM (highest dose often 46.1 µM), for inactives: top-dose activity, positive = more growth. 270,000 tested, 0.4% active. AID 2326, 2010; calls by dose curve; also: potency is read from the fitted curve at half-maximal effect; actives are rising curves; nearly all actives have a fitted effect of over 50% in size
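OD600 was taken as the measure of yeast growth restored by compound in an NS1-expressing S. cerevisiae strain. Cells had been washed out of glucose medium and diluted 1:100 into galactose -URA medium, pH 6.0.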
Pf growth 96h – Primary qHTS for delayed death inhibitors of the malarial parasite plastid, 96 hour incubation. P. falciparum luciferase reporter growth, 96 h. AID 504834, 2011. Potency, µM (titrated, usually from 28.7 µM), without a hit: top-dose activity change, negative = inhibition, most hits filed as inhibitors. 320,000 tested, 6.9% active; also: potency is read from the fitted curve at half-maximal effect; % is scaled to controls: 0 for no effect and ±100 for the full control effect
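P. falciparum expressing integrated firefly luciferase, in erythrocytes at 2% hematocrit, 0.05% parasitemia, incubated with compounds 96 h at 37 C, 5% CO2. Growth inhibition read as loss of luminescence; two-generation exposure targets delayed-death apicoplast inhibitors.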
* = called active by the depositor. Only some compounds are listed: those with a hit (about 21% of all), similar ones and a draw of the others. Unless noted, calls follow the shape of the dose curve; as a rule, active = well fitted inhibition curve with a large enough effect; inconclusive = small, poorly fitted or top-dose-only effect, or another doubt; inactive = no such curve, though single readings can be large or run the other way.

How did Cc1cc([N+](=O)[O-])nn1Cc1noc(C(=O)NCCc2ccccn2)n1 do in these assays?
Shiga inhibitor: -3; Pf growth 48h: 21%; Cycloheximide cs: -2; NS1 function inh: -15%; Pf growth 96h: 28%

How did CCCC(=O)Nc1c(C)n[nH]c1C do in these assays?
Shiga inhibitor: 0; Pf growth 48h: 1%; Cycloheximide cs: -4; NS1 function inh: 3%; Pf growth 96h: 0.59µM*

How did O=C(NCCc1ccccc1)C(=O)NCC1OCCN1S(=O)(=O)c1ccc2c(c1)OCCO2 (centres undefined) do in these assays?
Shiga inhibitor: -18; Pf growth 48h: 13%; Cycloheximide cs: 5; NS1 function inh: 16%; Pf growth 96h: inconclusive

Results for CC1CC(C)CN(C(=O)c2cc3cc(Br)cc(Br)c3o2)C1 (centres undefined) ?
Shiga inhibitor: 41*; Pf growth 48h: -5%; Cycloheximide cs: 31*; Pf growth 96h: 0%

What do the screens show for `O=C(O)CN1CCN(Cc2ccccc2Cl)C1=O`?
Shiga inhibitor: -8; Pf growth 48h: 14%; Cycloheximide cs: -2; NS1 function inh: inconclusive; Pf growth 96h: 50%

Results for N#Cc1cccc(N=Cc2c(O)ccc3ccccc23)c1 ?
Shiga inhibitor: -4; Pf growth 48h: 159%; Cycloheximide cs: -1; NS1 function inh: -3%; Pf growth 96h: 0%

Results for COc1ccccc1Cn1c(=O)c2ccccc2n2c(SCc3csc(C)n3)nnc12 ?
Shiga inhibitor: 20; Pf growth 48h: inconclusive; Cycloheximide cs: 10; NS1 function inh: -1%; Pf growth 96h: 5.2µM*

What do the screens show for `CC(C)(C)c1ccc(OCC(=O)NNC(=S)NC(=O)c2ccccc2[N+](=O)[O-])c(Br)c1`?
Shiga inhibitor: -6; Pf growth 48h: 15%; Cycloheximide cs: -2; NS1 function inh: inconclusive; Pf growth 96h: inconclusive

Results for CCC(C)NC(=O)CNC(=O)Cn1c(C)cc2ccccc2c1=O (centres undefined) ?
Shiga inhibitor: -5; Pf growth 48h: -8%; Cycloheximide cs: -1; NS1 function inh: -1%; Pf growth 96h: -4%

What do the screens show for `CCOC(=O)COc1ccc2c3c(c(=O)oc2c1C)CCC3`?
Shiga inhibitor: 27; Pf growth 48h: 15%; Cycloheximide cs: 15*; NS1 function inh: -7%; Pf growth 96h: 20%

How did Cn1nnnc1NCc1ccccc1F do in these assays?
Pf growth 48h: 32%; Cycloheximide cs: -3; NS1 function inh: 21%; Pf growth 96h: -9%

What do the screens show for `O=C(NCCCN1CCCCC1)C1CCN(c2ncnc3c2nc2n3CCCCC2)CC1`?
Shiga inhibitor: -6; Pf growth 48h: 1%; Cycloheximide cs: 3; NS1 function inh: -1%; Pf growth 96h: -11%

How did Cc1ccc(NCC(=O)N/N=C\c2ccc[nH]2)cc1 do in these assays?
Shiga inhibitor: 9; Pf growth 48h: 2%; Cycloheximide cs: -1; NS1 function inh: -1%; Pf growth 96h: 1%

Results for CCOc1cc(C(=O)O/N=C(\N)c2ccc([N+](=O)[O-])cc2)cc(OCC)c1OCC ?
Shiga inhibitor: 6; Pf growth 48h: inconclusive; Cycloheximide cs: -3; NS1 function inh: 15%; Pf growth 96h: inconclusive

What do the screens show for `CN(Cc1ccon1)C(=O)CCc1nnc(CCCCc2ccccc2)o1`?
Shiga inhibitor: -10; Pf growth 48h: 11%; Cycloheximide cs: -1; NS1 function inh: -6%; Pf growth 96h: inconclusive

Results for NS(=O)(=O)c1ccc(CNC(=O)c2cc(-c3ccccn3)nc3ccc(Cl)cc23)cc1 ?
Shiga inhibitor: -15; Pf growth 48h: inconclusive; Cycloheximide cs: -2; Pf growth 96h: 44%

How did CCN(C(=O)C(=O)c1c[nH]c2ccccc12)c1ccccc1 do in these assays?
Shiga inhibitor: 19; Pf growth 48h: 28%; Cycloheximide cs: 18*; NS1 function inh: 10%; Pf growth 96h: inconclusive

Results for CCCn1c(N2CCN(CC(=O)c3c(C)n(C)c4ccccc34)CC2)nc2c1c(=O)[nH]c(=O)n2C ?
Shiga inhibitor: -19; Pf growth 48h: 0.083µM*; Cycloheximide cs: -5; NS1 function inh: 5%; Pf growth 96h: 134%

How did COCCNC(=O)C(=O)Nc1ccc(Br)cc1 do in these assays?
Shiga inhibitor: 71*; Pf growth 48h: 152%; Cycloheximide cs: 47*; NS1 function inh: -2%; Pf growth 96h: inconclusive

How did C=CCCC(=O)NC1CC(C)(C)Cc2c1cnn2-c1cccc(F)c1 (centres undefined) do in these assays?
Shiga inhibitor: 7; Pf growth 48h: inconclusive; Cycloheximide cs: 3; NS1 function inh: 19%; Pf growth 96h: inconclusive

What do the screens show for `NC(=O)c1c(NC(=O)c2ccco2)sc2c1CCC2`?
Shiga inhibitor: 44*; Cycloheximide cs: 22*; NS1 function inh: -42%; Pf growth 96h: 164%

How did N#Cc1c(NC(=O)c2ccc(Cn3cc(Br)cn3)o2)sc2c1CCCCC2 do in these assays?
Shiga inhibitor: 103; Pf growth 48h: 21%; Cycloheximide cs: 39*; NS1 function inh: -19%; Pf growth 96h: inconclusive

Results for O=C(CCCCCNC(=O)c1ccccc1)N/N=C/c1ccccc1O ?
Shiga inhibitor: 25; Pf growth 48h: 7%; Cycloheximide cs: 25*; NS1 function inh: 4%; Pf growth 96h: 25%

What do the screens show for `COc1ccccc1/C=C/C=N/NC(=O)c1ccco1`?
Shiga inhibitor: 78*; Pf growth 48h: 12µM*; Cycloheximide cs: 32*; NS1 function inh: -9%; Pf growth 96h: inconclusive

What do the screens show for `O=C1CCCC(=O)N1c1ccc(O)cc1`?
Shiga inhibitor: -12; Pf growth 48h: 34%; Cycloheximide cs: -2; NS1 function inh: 5%; Pf growth 96h: 12µM*

Results for O=C(/C=C/c1ccccc1Cl)N(Cc1ccc(Cl)cc1)C1CCS(=O)(=O)C1 (centres undefined) ?
Shiga inhibitor: -5; Pf growth 48h: -7%; Cycloheximide cs: 4; NS1 function inh: inconclusive; Pf growth 96h: inconclusive

Results for CCc1cc(=O)oc2cc(OCC(=O)N3CCc4ccccc43)ccc12 ?
Shiga inhibitor: -11; Pf growth 48h: 20%; Cycloheximide cs: -1; NS1 function inh: 10%; Pf growth 96h: 75%

Results for CC(=O)c1cccc(Nc2ncnc3ccc(Br)cc23)c1 ?
Shiga inhibitor: 7; Pf growth 48h: 5.9µM*; Cycloheximide cs: 8; NS1 function inh: -34%; Pf growth 96h: -12%

How did Cc1ccc(C(=O)NCCc2csc(-c3cccnc3)n2)cc1 do in these assays?
Shiga inhibitor: 67*; Pf growth 48h: inconclusive; Cycloheximide cs: 20*; NS1 function inh: -4%; Pf growth 96h: inconclusive
